In assay [1] the test system is MDA-MB-231. The assay can be described thus: cell viability relative to vehicle unstimulated control (fraction); higher = more viable cells. Particulars: pre-treatment time: 18 h then 24 h IFNg/TNF.
In assay [2] the test system is MDA-MB-231. The experiment in a line: kynurenine production, fold change vs DMSO IFNg/TNF control; higher = more kynurenine produced (less inhibition). Particulars: pre-treatment time: 18 h then 24 h IFNg/TNF. The essentials:
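MDA-MB-231 cells (7 × 10^4/well, 96-well plates, seeded 24 h earlier) were pre-treated 18 h with each natural product in 0.1% DMSO, then stimulated 24 h with IFNγ (1 U/ml) and TNF (6.25 ng/ml) at 37°C. Supernatant kynurenine was read at 492 nm after trichloroacetic acid and p-dimethylaminobenzaldehyde treatment, against 0–100 μM standards. Kynurenine production is the fold change over cytokine-stimulated vehicle wells on the same plate, averaged over duplicate plates in the first screening round.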

± gives the standard deviation of the averaged measurements.
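Throughout, for cell viability relative to vehicle unstimulated control: viability of the cells left after supernatant collection, read with Deep Blue dye added for 4 h, as absorbance at 570 nm minus 600 nm.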

For `CC(=O)OC(C)(C)CCC(=O)[C@](C)(O)[C@H]1[C@H](O)C[C@@]2(C)[C@@H]3CC=C4[C@@H](C[C@H](O)[C@@H](O)C4(C)C)[C@]3(C)C(=O)C[C@]12C` [Cucurbitacin IIa] (compound dose: 10 uM), the cell viability in the assay with MDA-MB-231 [1] is 0.939 ± 0.036. Further, in the assay with MDA-MB-231 [2], the kynurenine production came to 0.778 ± 0.07.
Consider `CC(CC(=O)C[C@@H](C)[C@H]1CC(=O)[C@@]2(C)C3=C(C(=O)C[C@]12C)[C@@]1(C)CCC(=O)C(C)(C)[C@@H]1C[C@@H]3O)C(=O)O` (stereo partly specified) [Ganoderic acid D] (compound dose: 10 uM), for which the cell viability in the assay on MDA-MB-231 [1] is 0.916 ± 0.036. Also, in the assay on MDA-MB-231 [2], the kynurenine production came out at 0.869 ± 0.11.
For the molecule `C[C@H](CC[C@@H](O)C(C)(C)O)[C@H]1CC[C@@]2(C)[C@@H]3CC=C4[C@@H](CC[C@H](O)C4(C)C)[C@]3(C)[C@H](O)C[C@]12C` [Mogrol] (compound dose: 10 uM), in the assay with MDA-MB-231 [1], the cell viability worked out at 0.939 ± 0.051. The kynurenine production with MDA-MB-231 [2] came to 0.905 ± 0.15.
With `C=C1CC[C@H]2[C@@H](/C=C(\C)C(=O)[C@@]3(OC(C)=O)C[C@H](C)[C@H](OC(=O)c4cccnc4)[C@@H]3[C@H]1OC(C)=O)C2(C)C` [Euphorbia factor L8] (compound dose: 10 uM), the cell viability in the assay with MDA-MB-231 [1] turned out to be 1.1 ± 0.075. The kynurenine production in the assay with MDA-MB-231 [2] is 0.89 ± 0.083.
On the same counts, the results for `CC12CCC(C1)C(C)(C)C2O` (stereo unspecified) [Fenchyl alcohol] (compound dose: 10 uM) are 1.03 ± 0.041 and 0.817 ± 0.31.
For `O=C(O)/C=C/c1ccccc1O` [O-coumaric acid] (compound dose: 10 uM) the same measures were 0.976 ± 0.097 and 0.9916 ± 0.006.
Regarding `CC(=O)OCC1=CO[C@@H](OC(=O)CC(C)C)[C@H]2C1=C[C@H](OC(=O)CC(C)(C)OC(C)=O)[C@]21CO1` [Acevaltrate] (compound dose: 10 uM), the cell viability in the assay on MDA-MB-231 [1] came out at 0.474 ± 0.047. In addition, the kynurenine production in the assay with MDA-MB-231 [2] is 0.171 ± 0.011.
For `C=C1C[C@@]23CC[C@H]4[C@@](C)(CCC[C@@]4(C)C(=O)O[C@@H]4O[C@H](CO)[C@@H](O)[C@H](O)[C@H]4O)[C@@H]2CC[C@]1(O[C@@H]1O[C@H](CO)[C@@H](O)[C@H](O)[C@H]1O[C@@H]1O[C@H](CO)[C@@H](O)[C@H](O)[C@H]1O)C3` [Stevioside] (compound dose: 10 uM), the cell viability in the assay with MDA-MB-231 [1] came out at 1.05 ± 0.015. Further, in the assay with MDA-MB-231 [2], the kynurenine production turned out to be 0.959 ± 0.14.
Take `CC1(C)CC[C@]2(C(=O)O)[C@H](O)C[C@]3(C)C(=CC[C@@H]4[C@@]5(C)CC[C@H](O)C(C)(C)[C@@H]5CC[C@]43C)[C@H]2C1` [Echinocystic acid] (compound dose: 10 uM): the cell viability in the assay on MDA-MB-231 [1] came to 1.03 ± 0.014. In the assay with MDA-MB-231 [2], the kynurenine production was determined as 0.787 ± 0.065.
`COc1ccc(-c2cc(=O)c3c(O)c(OC)c(O[C@@H]4O[C@H](CO[C@@H]5O[C@@H](C)[C@H](O)[C@@H](O)[C@H]5O)[C@@H](O)[C@H](O)[C@H]4O)cc3o2)cc1` [Pectolinarin] (compound dose: 10 uM): the cell viability in the assay on MDA-MB-231 [1] stood at 0.833 ± 0.26. For the same molecule, the kynurenine production in the assay on MDA-MB-231 [2] stood at 0.907 ± 0.2.
Turning to `O=c1cc(-c2ccc(O)cc2)oc2cc(O)cc(O)c12` [Apigenin] (compound dose: 10 uM), the cell viability with MDA-MB-231 [1] stood at 0.96 ± 0.053. The kynurenine production in the assay with MDA-MB-231 [2] amounted to 0.806 ± 0.026.
Regarding `CC(=O)OCC1=COC(OC(C)=O)C2C(C)CCC12` (stereo unspecified) [Teucrein] (compound dose: 10 uM), in the assay with MDA-MB-231 [1], the cell viability worked out at 0.889 ± 0.026. In addition, the kynurenine production in the assay with MDA-MB-231 [2] was 0.842 ± 0.086.
Take `C[C@@H]1CC[C@]2(C(=O)O[C@@H]3O[C@H](CO)[C@@H](O)[C@H](O)[C@H]3O)CC[C@]3(C)C(=CC[C@@H]4[C@@]5(C)CC[C@H](O)[C@](C)(C(=O)O)[C@@H]5CC[C@]43C)[C@@H]2[C@]1(C)O` [Ilexsaponin A] (compound dose: 10 uM): in the assay with MDA-MB-231 [1], the cell viability came out at 1.02 ± 0.016. Moreover, the kynurenine production in the assay with MDA-MB-231 [2] stood at 0.883 ± 0.013.
On the same counts, the results for `CCCCCC(=O)O[C@@H]1[C@@H](C)[C@@]2(O)[C@@H](C=C(CO)C[C@]3(O)C(=O)C(C)=C[C@@H]23)[C@@H]2C(C)(C)[C@]12OC(=O)CCCCC` [Phorbol 12, 13-Dihexanoate] (compound dose: 10 uM) are 1.05 ± 0.076 and 0.896 ± 0.056.
Turning to `C[C@@H]1O[C@@H](O[C@H]2[C@H](OC(=O)[C@]34CCC(C)(C)C[C@H]3C3=CC[C@@H]5[C@@]6(C)C[C@H](O)[C@H](O[C@@H]7O[C@H](CO)[C@@H](O)[C@H](O)[C@H]7O)C(CO)(CO)[C@@H]6CC[C@@]5(C)[C@]3(C)C[C@H]4O)OC[C@H](O)[C@@H]2O)[C@H](O)[C@H](O)[C@H]1O[C@@H]1OC[C@@H](O)[C@H](O)[C@H]1O` [Deapioplatycodin D] (compound dose: 10 uM), the cell viability in the assay on MDA-MB-231 [1] is 0.93 ± 0.031. For the same molecule, the kynurenine production in the assay with MDA-MB-231 [2] amounted to 0.643 ± 0.13.
Turning to `CC(C)=CCCC(C)CCO` (stereo unspecified) [Citronellol] (compound dose: 10 uM), the cell viability in the assay on MDA-MB-231 [1] came out at 1.03 ± 0.057. In the assay on MDA-MB-231 [2], the kynurenine production came out at 0.845 ± 0.25.
`CC(=O)OC(CC(C)C1=C2C[C@H](O)C3[C@@]4(C)CCC(=O)C(C)(C)C4CC[C@]3(C)[C@@]2(C)CC1)C1OC1(C)C` (stereo partly specified) [Alisol B 23-acetate] (compound dose: 10 uM): the cell viability in the assay on MDA-MB-231 [1] amounted to 1.05 ± 0.034. In the assay with MDA-MB-231 [2], the kynurenine production was found to be 1.27 ± 0.24.
For `CC(C)(O[C@@H]1O[C@H](CO)[C@@H](O)[C@H](O)[C@H]1O)[C@@H]1CC[C@](C)([C@H]2[C@@H](O)C[C@@]3(C)[C@@H]4C[C@H](O)[C@H]5C(C)(C)[C@@H](O[C@@H]6OC[C@@H](O)[C@H](O)[C@H]6O)CC[C@@]56C[C@@]46CC[C@]23C)O1` [Isoastragaloside IV] (compound dose: 10 uM) the same measures were 0.924 ± 0.083 and 1.23 ± 0.33.

For the origin of these results see the supplement of paper PMC13094657.
